The structures appear in SMILES notation. Values without a mark were called inactive. Active and inactive are the calls of the source.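 The calls were made as follows: active = blocks over 60% of fluorescent estradiol binding at 10 µM; inactive = the rest.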

The target of the experiment is G-protein coupled estrogen receptor 1 (Homo sapiens) (UniProt Q99527). Kind of experiment: displacement of E2-Alexa633 from GPER – cell-based, Cos7 GPR30-GFP, flow cytometry, 10 µM, primary screen (AID 1212). The note with it: fluorescent estrogen competition, at 10 µM; hits give high values. A general note: A flow cytometer gives signals particle by particle.
Consider `COc1ccc2c(c1)c1c3n2CCNC3CCC1` (configuration not stated), for which the result was inactive.
On the same count and under the same terms, for `CCCOc1cc2oc(=O)c3c(c2cc1CC)CCCC3` the value was “inactive”; for `CCCc1cc(=O)oc2c(C)c(OC3CCCCC3=O)ccc12` (configuration not stated), “inactive”.
For the compound `CCOc1cc2c(c([N+](=O)[O-])c1)NC(c1ccc(Cl)cc1)C1CC=CC21` (configuration not stated), the outcome was inactive.
Turning to `CCc1cc2c3c(c(=O)oc2cc1OCC(=O)OC)CCCC3`, the call was inactive.
On to `Cc1ccc(-n2cc3c(c(C#N)c2=N)CC(C)(C)CC3=O)cc1`, for which the compound was classed as inactive.
As for `CC(=O)c1ccc(N2Cc3ccccc3C2)cc1`, the outcome was inactive.
One may read the inhibition as the percentage by which the read-out fell short of the control. Take `CCOc1cc2c(c([N+](=O)[O-])c1)NC(c1ccc(Br)cc1)C1CC=CC21` (configuration not stated): the inhibition was 23%.
Still for that read-out and setting: for `CCOc1ccc(NS(=O)(=O)c2ccc3c(c2)[C@H]2C=CC[C@H]2[C@@H](c2ccc([N+](=O)[O-])cc2)N3)cc1` the value was 55%.
Regarding `COc1cc(C2C3C(C)N(C)C(=O)N(C)C3N(C)C(=O)N2C)ccc1O` (configuration not stated), the compound was called inactive.
For the compound `O=c1oc2cc(O)c(Cl)cc2c2c1CCCC2`, the compound was called inactive.
With `N#Cc1c2c(c(=O)n3c1[nH]c1ccccc13)CCCC2`, the inhibition is 15%.
Turning to `COc1ccc(NS(=O)(=O)c2ccc3c(c2)[C@H]2C=CC[C@H]2[C@@H](c2cccc(OC)c2OC)N3)cc1`, the inhibition is 44%.
On to `CCOc1cc2c(cc1OCC)C(C1CCCCC1)NCC2` (configuration not stated), for which the outcome was inactive.
For `CC1CCCC(C)N1Cc1c(O)ccc2c3c(c(=O)oc12)CCC3` (configuration not stated), the inhibition is 23%.
As to `COc1ccc(Oc2ccc3c(c2)c2c4n3CCNC4CCC2)cc1` (configuration not stated), the compound was called inactive.
On the same count and under the same terms, as for `Oc1ccc2c(c1)c1c3n2CCNC3CCC1` (configuration not stated), the entry is “inactive”.
On to `COc1cc([N+](=O)[O-])cc2c1N[C@@H](c1ccc(C(=O)O)cc1)[C@H]1CC=C[C@@H]21`, for which the inhibition was 91% (active).
Still for that read-out and setting: for `CC1CCC2(C)c3[nH]c4ccccc4c3CCN2C1=O` (configuration not stated) the value was 2%.
As for `CCOc1cc2c(cc1OCC)C(C(CC)CC)NCC2` (configuration not stated), the compound was called inactive.
Regarding `CC(=O)c1ccc2c(c1)C1C=CCC1C(c1cccc([N+](=O)[O-])c1)N2` (configuration not stated), the inhibition is 64% (active).
Regarding `CCOC(=O)c1ccc2c(c1)C1C=CCC1C(c1cccc([N+](=O)[O-])c1)N2` (configuration not stated), the inhibition was 48%.
On the same count and under the same terms, for `COc1cc2c(cc1OC)CC(C)(C)N(Cc1ccco1)C2` the value was 5%.
In the case of `COc1cc([C@@H]2Nc3ccc(S(=O)(=O)Nc4ccccc4F)cc3[C@@H]3C=CC[C@@H]32)cc(OC)c1OC`, the inhibition was 17%.
Still for that read-out and setting: for `COc1cc([N+](=O)[O-])cc2c1NC(c1ccccc1)C1CC=CC21` (configuration not stated) the value was 34%; for `COc1ccccc1C1Nc2c(C(=O)O)cccc2C2C3CCC(C3)C12` (configuration not stated), 5%; for `COC(=O)c1ccc2c(c1)C1C=CCC1C(c1cccc([N+](=O)[O-])c1)N2` (configuration not stated), 16%.

Source of the values: PubChem BioAssay AID1212 (NMMLSC, 2008).
